# Measured values as given in PMC11062922 (Nature Chemical Biology, 2023).
# Where two headings read alike, the source gives them in different places.
# Key:
# CHEK1 = conditions: read-out: apparent Kd, n = 1
# ERN1 = conditions: read-out: apparent Kd, n = 1
substance,measurement,setting,value
Lestaurtinib,potency estimated from few doses,"CHEK1; compound concentrations:100 nM and 1000 nM (sheet 'Lestaurtinib' of Supplementary Table 1),run:Lestaurtinib_02601_R1,Plate:MR018",98 nM
same,potency estimated from few doses,"CHEK1; compound concentrations:100 nM and 1000 nM (sheet 'Lestaurtinib' of Supplementary Table 1),run:Lestaurtinib_02601_R3,Plate:MR018",78.8 nM
same,potency estimated from few doses,"CHEK1; compound concentrations:100 nM and 1000 nM (sheet 'Lestaurtinib' of Supplementary Table 1),run:Lestaurtinib_02606_R1,Plate:MR019",88.5 nM
same,potency estimated from few doses,"CHEK1; compound concentrations:100 nM and 1000 nM (sheet 'Lestaurtinib' of Supplementary Table 1),run:Lestaurtinib_02606_R2,Plate:MR019",74.1 nM
same,potency estimated from few doses,"CHEK1; compound concentrations:100 nM and 1000 nM (sheet 'Lestaurtinib' of Supplementary Table 1),run:Lestaurtinib_02606_R3,Plate:MR019",97 nM
same,potency estimated from few doses,"CHEK1; compound concentrations:100 nM and 1000 nM (sheet 'Lestaurtinib' of Supplementary Table 1),run:Lestaurtinib_02624_R2,Plate:MR020",93 nM
same,potency estimated from few doses,"CHEK1; compound concentrations:100 nM and 1000 nM (sheet 'Lestaurtinib' of Supplementary Table 1),run:Lestaurtinib_02624_R3,Plate:MR020",79 nM
same,potency estimated from few doses,"CHEK1; compound concentrations:100 nM and 1000 nM (sheet 'Lestaurtinib' of Supplementary Table 1),run:Lestaurtinib_02724_R3,Plate:MR021",92 nM
same,potency estimated from few doses,"CHEK1; compound concentrations:100 nM and 1000 nM (sheet 'Lestaurtinib' of Supplementary Table 1),run:Lestaurtinib_02741_R1,Plate:MR023",88 nM
same,potency estimated from few doses,"CHEK1; compound concentrations:100 nM and 1000 nM (sheet 'Lestaurtinib' of Supplementary Table 1),run:Lestaurtinib_02748_R1,Plate:MR024",69.5 nM
same,potency estimated from few doses,"CHEK1; compound concentrations:100 nM and 1000 nM (sheet 'Lestaurtinib' of Supplementary Table 1),run:Lestaurtinib_02748_R3,Plate:MR024",80.1 nM
same,potency estimated from few doses,"CHEK1; compound concentrations:100 nM and 1000 nM (sheet 'Lestaurtinib' of Supplementary Table 1),run:Lestaurtinib_02752_R1,Plate:MR025",75.5 nM
same,potency estimated from few doses,"CHEK1; compound concentrations:100 nM and 1000 nM (sheet 'Lestaurtinib' of Supplementary Table 1),run:Lestaurtinib_02765_R2,Plate:MR026",98.7 nM
same,potency estimated from few doses,"CHEK1; compound concentrations:100 nM and 1000 nM (sheet 'Lestaurtinib' of Supplementary Table 1),run:Lestaurtinib_02765_R3,Plate:MR026",75.5 nM
same,potency estimated from few doses,"CHEK1; compound concentrations:100 nM and 1000 nM (sheet 'Lestaurtinib' of Supplementary Table 1),run:Lestaurtinib_02766_R1,Plate:MR027",92 nM
same,potency estimated from few doses,"CHEK1; compound concentrations:100 nM and 1000 nM (sheet 'Lestaurtinib' of Supplementary Table 1),run:Lestaurtinib_02766_R2,Plate:MR027",71.2 nM
same,potency estimated from few doses,"CHEK1; compound concentrations:100 nM and 1000 nM (sheet 'Lestaurtinib' of Supplementary Table 1),run:Lestaurtinib_02766_R3,Plate:MR027",82.7 nM
same,potency estimated from few doses,"CHEK1; compound concentrations:100 nM and 1000 nM (sheet 'Lestaurtinib' of Supplementary Table 1),run:Lestaurtinib_02768_R1,Plate:MR028",82.7 nM
same,potency estimated from few doses,"CHEK1; compound concentrations:100 nM and 1000 nM (sheet 'Lestaurtinib' of Supplementary Table 1),run:Lestaurtinib_02768_R3,Plate:MR028",86.1 nM
same,potency estimated from few doses,"CHEK1; compound concentrations:100 nM and 1000 nM (sheet 'Lestaurtinib' of Supplementary Table 1),run:Lestaurtinib_02795_R1,Plate:MR022",89.5 nM
same,potency estimated from few doses,"CHEK1; compound concentrations:100 nM and 1000 nM (sheet 'Lestaurtinib' of Supplementary Table 1),run:Lestaurtinib_02795_R2,Plate:MR022",80.2 nM
same,potency estimated from few doses,"CHEK1; compound concentrations:100 nM and 1000 nM (sheet 'Lestaurtinib' of Supplementary Table 1),run:Lestaurtinib_02795_R3,Plate:MR022",211 nM
same,potency estimated from few doses,"CHEK1; compound concentrations:100 nM and 1000 nM (sheet 'Lestaurtinib' of Supplementary Table 1),run:Lestaurtinib_02802_R1,Plate:MR029",84.3 nM
same,potency estimated from few doses,"CHEK1; compound concentrations:100 nM and 1000 nM (sheet 'Lestaurtinib' of Supplementary Table 1),run:Lestaurtinib_02802_R2,Plate:MR029",91.6 nM
same,potency estimated from few doses,"CHEK1; compound concentrations:100 nM and 1000 nM (sheet 'Lestaurtinib' of Supplementary Table 1),run:Lestaurtinib_02802_R3,Plate:MR029",91.6 nM
same,potency estimated from few doses,"CHEK1; compound concentrations:100 nM and 1000 nM (sheet 'Lestaurtinib' of Supplementary Table 1),run:Lestaurtinib_02896_R1,Plate:MR030",73.7 nM
same,potency estimated from few doses,"CHEK1; compound concentrations:100 nM and 1000 nM (sheet 'Lestaurtinib' of Supplementary Table 1),run:Lestaurtinib_02896_R2,Plate:MR030",70 nM
same,potency estimated from few doses,"CHEK1; compound concentrations:100 nM and 1000 nM (sheet 'Lestaurtinib' of Supplementary Table 1),run:Lestaurtinib_02896_R3,Plate:MR030",66.7 nM
same,potency estimated from few doses,"CHEK1; compound concentrations:100 nM and 1000 nM (sheet 'Lestaurtinib' of Supplementary Table 1),run:Lestaurtinib_03172_R2,Plate:MR031",83.5 nM
same,potency estimated from few doses,"CHEK1; compound concentrations:100 nM and 1000 nM (sheet 'Lestaurtinib' of Supplementary Table 1),run:Lestaurtinib_03172_R3,Plate:MR031",94.3 nM
same,potency estimated from few doses,"CHEK1; compound concentrations:100 nM and 1000 nM (sheet 'Lestaurtinib' of Supplementary Table 1),run:Lestaurtinib_03260_R3,Plate:MR033",67.9 nM
same,potency estimated from few doses,"ERN1; compound concentrations:100 nM and 1000 nM (sheet 'Lestaurtinib' of Supplementary Table 1),run:Lestaurtinib_02339_R1,Plate:MR001",97.9 nM
same,potency estimated from few doses,"ERN1; compound concentrations:100 nM and 1000 nM (sheet 'Lestaurtinib' of Supplementary Table 1),run:Lestaurtinib_02339_R2,Plate:MR001",65.8 nM
same,potency estimated from few doses,"ERN1; compound concentrations:100 nM and 1000 nM (sheet 'Lestaurtinib' of Supplementary Table 1),run:Lestaurtinib_02339_R3,Plate:MR001",47 nM
same,potency estimated from few doses,"ERN1; compound concentrations:100 nM and 1000 nM (sheet 'Lestaurtinib' of Supplementary Table 1),run:Lestaurtinib_02364_R1,Plate:MR002",75.2 nM
same,potency estimated from few doses,"ERN1; compound concentrations:100 nM and 1000 nM (sheet 'Lestaurtinib' of Supplementary Table 1),run:Lestaurtinib_02364_R2,Plate:MR002",58.2 nM
same,potency estimated from few doses,"ERN1; compound concentrations:100 nM and 1000 nM (sheet 'Lestaurtinib' of Supplementary Table 1),run:Lestaurtinib_02367_R1,Plate:MR003",83.4 nM
same,potency estimated from few doses,"ERN1; compound concentrations:100 nM and 1000 nM (sheet 'Lestaurtinib' of Supplementary Table 1),run:Lestaurtinib_02367_R3,Plate:MR003",76.1 nM
same,potency estimated from few doses,"ERN1; compound concentrations:100 nM and 1000 nM (sheet 'Lestaurtinib' of Supplementary Table 1),run:Lestaurtinib_02381_R1,Plate:MR004",44.2 nM
same,potency estimated from few doses,"ERN1; compound concentrations:100 nM and 1000 nM (sheet 'Lestaurtinib' of Supplementary Table 1),run:Lestaurtinib_02381_R2,Plate:MR004",58 nM
same,potency estimated from few doses,"ERN1; compound concentrations:100 nM and 1000 nM (sheet 'Lestaurtinib' of Supplementary Table 1),run:Lestaurtinib_02407_R1,Plate:MR005",74.7 nM
same,potency estimated from few doses,"ERN1; compound concentrations:100 nM and 1000 nM (sheet 'Lestaurtinib' of Supplementary Table 1),run:Lestaurtinib_02407_R3,Plate:MR005",65.8 nM
